# Experimental data reported in PubChem BioAssay (NCI).
# Compounds without any hit were thinned out: in the full panel of roughly 83,000, 20% have a hit.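 Single-dose data. Exposure time 48 hours. Values below 10 considered active.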 Values without a mark were called inactive. Activity calls are given as the source filed them.
# Tests used:
# Assay in all cases: NCI-60 one-dose screen, 48 h (100 = growth as untreated, 0 = no growth, -100 = all killed)
# Details in all cases: 10 µM
# T-47D breast = system: T-47D breast
# BT-549 breast = system: BT-549 breast
# MDA-MB-435 melanoma = system: MDA-MB-435 melanoma
# SW-620 colon = system: SW-620 colon
# MCF7 breast = system: MCF7 breast
# HCT-116 colon = system: HCT-116 colon
# HCC-2998 colon = system: HCC-2998 colon
# KM12 colon = system: KM12 colon
Compound,growth (T-47D breast),growth (BT-549 breast),growth (MDA-MB-435 melanoma),growth (SW-620 colon),growth (MCF7 breast),growth (HCT-116 colon),growth (HCC-2998 colon),growth (KM12 colon)
CN1CCN(CCC(=O)Nc2cccc(-n3cc(-c4ccncc4)c(-c4ccc(Cl)c(O)c4)n3)c2)CC1,62.9%,56.5%,-37.9% (active),20.9%,13.9%,19.1%,82.2%,31.2%
COc1cc(-c2nn(-c3cccc(NC(=O)NCCNC(=O)c4ccccc4)c3)cc2-c2ccncc2)ccc1Cl,-7.51% (active),-7.03% (active),2.69% (active),11.8%,6.01% (active),3.85% (active),31.3%,12.2%
Cc1cc(=O)n2nnc3cc(C(F)(F)F)ccc3n12,116%,127%,99.4%,118%,120%,103%,104%,105%
COc1cc2cc(Oc3ccc(NC(=O)c4ccc(Cl)c(C(F)(F)F)c4)cc3)c(C)nc2cc1OC,82.8%,20.8%,25.7%,34.2%,24.8%,8.43% (active),41.3%,19.7%
O=C(Nc1cccc2c1CCCC2)c1cc2ccccc2cc1O,32.4%,27.4%,41.8%,51.4%,62.6%,6.56% (active),59.1%,49.9%
CC(=O)/C(=C/c1ccc(Br)cc1)C(=O)c1ccccc1,86.5%,96.9%,65.9%,58.2%,43.4%,12.2%,–,58.6%
COc1ccc(-c2onc(N)c2-c2cc(OC)c3c(c2)OCO3)cc1,19.3%,42.6%,-24.1% (active),16.8%,8.88% (active),15.5%,52.1%,21.8%
C/C(=C/CCC(C)[C@@H]1CC[C@]2(C)C3=C(CC[C@@]12C)[C@@]1(C)CCC(=O)C(C)(C)[C@@H]1CC3)C(=O)O (stereo not given in full),-48.9% (active),-90.8% (active),-75% (active),-85.2% (active),-54.8% (active),-93.1% (active),-85.3% (active),-87.6% (active)
COc1cc(/C=C2\CCCC3C2=Nc2ccccc2NC3c2cc(OC)c(OC)c(OC)c2)cc(OC)c1OC (stereo not given),23.9%,-16.4% (active),3.26% (active),5.74% (active),36.9%,-58.4% (active),-60.2% (active),-65.3% (active)
COc1cc(-c2nn(-c3cccc(NC(=O)CN4CCOCC4)c3)cc2-c2cccnc2)ccc1Cl,72.2%,62.2%,6.77% (active),62.2%,62.4%,82.7%,112%,71.9%
O=C(Nc1ccc(OS(=O)(=O)c2ccccc2)cc1)C1CCCCC1,85.4%,84%,100%,102%,97%,72.1%,92.4%,88.5%
N#Cc1c(-c2ccc(Cl)cc2)csc1NC(=O)Nc1ccc(Cl)c(C(F)(F)F)c1,-17.7% (active),6.57% (active),26%,11.1%,3.1% (active),-14.7% (active),19.8%,10.4%
Cc1ccc(-c2c3c(N)nc(-c4cccnc4)nc3nc3c2c(C)nn3-c2ccccc2)cc1,81.8%,100%,82.7%,102%,87.7%,81.1%,103%,97.1%
COC(=O)CC[C@@H](C)[C@H]1CC[C@H]2[C@@H]3CC[C@@H]4C[C@H](O)CC[C@]4(C)[C@H]3C[C@H](O)[C@]12C,89.2%,96.4%,118%,107%,84.8%,86.7%,–,102%
CCCCCC(=O)O[C@]1(C(C)=O)CCC2C3CCC4=CC(=O)CC[C@]4(C)C3CC[C@@]21C (stereo not given in full),28.6%,31.1%,28.4%,29.5%,13.4%,11.5%,26.2%,28.7%
COc1ccc2c(c1)C(=O)/C(=C/c1cccc(OCC(=O)c3ccc([N+](=O)[O-])cc3)c1)CO2,50.3%,-34.5% (active),24.4%,-89% (active),-35.9% (active),-74.2% (active),–,-87.9% (active)

Compound,growth (T-47D breast),growth (BT-549 breast),growth (MDA-MB-435 melanoma),growth (SW-620 colon),growth (MCF7 breast),growth (HCT-116 colon),growth (HCC-2998 colon),growth (KM12 colon)
CN1CCc2c(sc3nc4n(-c5ccc(Cl)cc5)cnn4c(=O)c23)C1,91.8%,93.4%,102%,110%,70.6%,98%,104%,103%
N#Cc1c(N)nc(-c2cc(F)cc(C(F)(F)F)c2)nc1-c1ccccc1F,49%,58.9%,85.7%,63.4%,73.6%,26.2%,75.6%,79.7%
Cc1c2cnccc2c(C)c2c1c1cc(O)ccc1n2C(C)C,3.1% (active),-2.72% (active),8.19% (active),2.58% (active),-3.2% (active),-49.4% (active),20.8%,3.74% (active)
CCOC(=O)CC(S(=O)(=O)c1ccccc1)S(=O)(=O)c1ccccc1,88.1%,110%,107%,8.23% (active),101%,102%,109%,97.1%
S=C(NCc1ccccc1)NCc1ccccc1,94.6%,95.4%,101%,100%,96.3%,97.3%,111%,102%
CNC(=O)c1cc(Oc2ccc3c(c2)sc2nc(-c4ccc(NC(=O)Nc5ccc(Cl)c(C(F)(F)F)c5)cc4)cn23)ccn1,19.4%,75.7%,91.1%,103%,82.6%,73.2%,102%,83.5%
CN1CCN(C2=Nc3ccccc3Oc3ccc(Cl)cc32)CC1,81.3%,111%,96.9%,96.2%,97.4%,92.4%,116%,102%
C=C(C)[C@@H]1CC[C@]2(COCCC#N)CC[C@]3(C)[C@H](CC[C@@H]4[C@@]5(C)Cc6c([nH]c7ccccc67)C(C)(C)[C@@H]5CC[C@]43C)[C@@H]12,81.8%,95.3%,95.8%,92.6%,81.1%,82%,104%,95.8%
O=C1CC(SC(=S)C2CCCC2=O)C(=O)N1 (stereo not given),93.9%,100%,114%,110%,90.8%,99.2%,108%,103%
Cc1ccc(C(=O)C2C(=O)C3CCC2C3)cc1 (stereo not given),108%,105%,100%,104%,97.5%,108%,106%,107%
COc1ccc(/C=C2\CCCC3=C2NC(N)=NC3c2ccc(OC)cc2)cc1 (stereo not given),104%,112%,90.2%,95.8%,72.3%,78.6%,116%,87.2%
O=C1CCn2c1c(O)c1ccccc1c2=O,94.5%,113%,99.5%,101%,94.8%,107%,109%,109%
COc1ccc(-c2cc(-c3ccc(OC)c(OC)c3)nc(SCCCC(=O)NO)n2)cc1,4.26% (active),8.08% (active),1.23% (active),2.56% (active),-22% (active),0.272% (active),-15.7% (active),15.7%
Oc1ccc(/C=N/N=C2c3ccccc3-c3ccccc32)c(O)c1,42.8%,78.4%,21.5%,75.4%,43.3%,66.1%,80.9%,52.2%
OCC1OC(n2cnc3c(NCc4ccco4)ncnc32)C(O)C1O (stereo not given),8.92% (active),-23% (active),17.2%,18.8%,-13.1% (active),1.81% (active),23.7%,62.8%
